Compounds with a hit are over-represented: about 0.71% of the library has one in this group of screens.
IDE cell activ: boosts human insulin-degrading enzyme activity in HEK cells; FAbeta-B cleavage, fluorescence polarization; 0% vehicle, 100% cell-free pure enzyme wells; activation, % at 5.96 µM; P14735; 340,000 tested, 0.073% active;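 active means activation above the mean of all tested compounds plus 3 SD, set per screening campaign, cut at about 17% in these data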
Target sequence (P14735 whole entry, looked up): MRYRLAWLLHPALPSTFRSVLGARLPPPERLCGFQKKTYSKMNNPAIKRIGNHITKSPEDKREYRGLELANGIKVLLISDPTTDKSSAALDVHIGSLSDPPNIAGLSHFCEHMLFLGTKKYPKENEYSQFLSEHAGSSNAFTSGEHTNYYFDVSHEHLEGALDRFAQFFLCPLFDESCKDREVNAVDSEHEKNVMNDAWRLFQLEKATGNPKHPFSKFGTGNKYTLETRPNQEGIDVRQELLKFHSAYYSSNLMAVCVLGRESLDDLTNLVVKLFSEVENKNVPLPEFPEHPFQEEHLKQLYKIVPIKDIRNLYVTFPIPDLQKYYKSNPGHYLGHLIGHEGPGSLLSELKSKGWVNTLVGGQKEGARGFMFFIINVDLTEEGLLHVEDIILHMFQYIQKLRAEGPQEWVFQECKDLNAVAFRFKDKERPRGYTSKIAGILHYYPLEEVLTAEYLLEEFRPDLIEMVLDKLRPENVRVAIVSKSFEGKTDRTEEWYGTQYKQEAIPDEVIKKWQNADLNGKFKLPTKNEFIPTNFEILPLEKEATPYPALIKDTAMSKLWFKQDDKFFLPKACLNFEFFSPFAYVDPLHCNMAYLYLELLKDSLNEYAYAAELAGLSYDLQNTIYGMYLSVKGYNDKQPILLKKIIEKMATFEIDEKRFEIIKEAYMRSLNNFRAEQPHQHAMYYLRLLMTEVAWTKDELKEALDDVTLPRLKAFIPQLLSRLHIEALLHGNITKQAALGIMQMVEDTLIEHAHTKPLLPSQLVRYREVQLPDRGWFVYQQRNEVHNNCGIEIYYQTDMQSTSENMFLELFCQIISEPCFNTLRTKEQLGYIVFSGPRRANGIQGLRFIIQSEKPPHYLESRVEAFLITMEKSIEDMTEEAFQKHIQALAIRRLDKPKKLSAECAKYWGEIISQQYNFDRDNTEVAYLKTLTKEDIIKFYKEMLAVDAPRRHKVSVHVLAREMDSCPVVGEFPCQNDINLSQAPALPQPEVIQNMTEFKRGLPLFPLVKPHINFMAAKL
IDE inh: inhibitors of human insulin-degrading enzyme in cells | P14735 | inhibition, % at 5.59 µM | HEK cells, FAbetaB cleavage, fluorescence polarization | 320,000 tested, 0.41% active;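 active means percent inhibition above the average of all tested compounds plus 3 SD, set per screening campaign, cut at about 16% in these data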;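 further: IDE supplied by intact live HEK cells; FP after avidin binding of uncleaved biotin substrate so inhibition keeps polarization high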
RTF Ca sens inh: cardiac RTF calcium desensitization; IANBD-labeled cardiac RTF, Ca2+ fluorescence; 340,000 tested, 0.12% active; P19429+P45379; inhibition, % at 7.15 µM;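 active means inhibition above the mean inhibition of all tested compounds plus 3 SD, cut at about 17% in these data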;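 further: assay run at fixed EC70 calcium of 1.6 mM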
cardiac RTF act: increases calcium sensitivity of human cardiac regulated thin filaments. IANBD-labeled TnC RTF fluorescence at EC20 calcium; 0% EC20 calcium, 100% full calcium. 340,000 tested, 0.24% active. AID 493008. activation, % at 7.2 µM. P19429+P45379;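 active means activation above the mean over all tested compounds plus 3 SD, cut at about 30% in these data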;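 further: rise in fluorescence read as greater calcium sensitivity of cardiac thin filaments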
RTF inh confirm: cardiac RTF calcium sensitivity inhibition, confirmation; 360 tested, 8% active; AID 504635; reconstituted cardiac thin filaments, calcium sensitivity fluorescence; inhibition, % at 7.15 µM; shares compounds with RTF Ca sens inh; in the data active means inhibition above about 18%
A number is an active result; . = inactive; / = no result given.

SMILES	IDE cell activ	IDE inh	RTF Ca sens inh	cardiac RTF act	RTF inh confirm
CCN(c1ccccc1)S(=O)(=O)c1ccc(C(=O)NCC2(N(C)C)CCCCC2)cc1	.	.	.	.	/
CCc1ccc2c(CN(C)Cc3ccc(OC(F)F)c(OC)c3)cc(=O)oc2c1	.	.	.	.	/
CCNC(=O)N(C)C[C@H]1N[C@@](C)(C(=O)OC)[C@H]2C(=O)N(Cc3ccccc3)C(=O)[C@@H]12	.	.	.	.	/
NC(=S)Nc1nc2ccccc2s1	.	.	19.0	.	.
CC1(C)[C@@H](O)CC[C@]2(C)C3C(O)C=C4[C@H]5C[C@@](C)(CO)CC[C@]5(C)CC[C@]4(C)[C@]3(C)CC[C@@H]12 (some centres not stated)	.	.	.	.	/
O=C(COc1ccccc1Cl)Nc1ccc2c(c1)OCO2	.	.	19.3	.	.
CC1(C)Cc2cccc(OCC(O)CNCc3ccccn3)c2O1 (configuration not stated)	.	.	18	.	.
COc1ccc(C(=O)NCc2ccc(F)cc2)cc1S(=O)(=O)N1CCCC1	.	/	.	.	/
O=C(CN(C(=O)c1csnn1)c1ccccc1Cl)NC1CCCCC1	.	/	.	.	/
COc1ccccc1/C=C/C(=O)OCC(=O)N1CCc2ccccc21	.	.	.	.	/
CCCn1c(N)c(C(=O)CSc2nnc(C3CC3)n2Cc2ccccc2)c(=O)n(C)c1=O	.	.	.	.	/
Cc1ccc(-n2c(SCC(=O)Nc3ccc4c(c3)OCCO4)nnc2-c2ccco2)cc1	.	.	17.4	.	.
O=S(=O)(c1ccc2nnn(O)c2c1)N1CCOCC1	.	.	.	.	/
CCCCC(CC)CN=C(N)NC(N)=NCCCCCCN=C(N)NC(N)=NCC(CC)CCCC (configuration not stated)	.	.	23	.	.
O=C(C1CCCCN1S(=O)(=O)c1ccccc1[N+](=O)[O-])N1CCOCC1 (configuration not stated)	.	.	18	.	.
O=C(O)CC(C(=O)O)N1C(=O)/C(=C/C=C/c2ccco2)SC1=S (configuration not stated)	.	.	65.8	.	20.6
CCN(CC)c1ccc(C(=O)n2cnc3ccccc32)cc1	.	.	.	.	/
O=S(=O)(Nc1cccc(S(=O)(=O)N2CCCCCC2)c1)c1ccc(F)cc1F	.	.	.	.	/
COc1ccc(C(=O)NNC(=O)c2ccccc2[N+](=O)[O-])cc1[N+](=O)[O-]	.	.	.	.	/
Cc1ccc(-n2c(SCC(=O)O)nc3sc4c(c3c2=O)CCCC4)cc1	.	.	17.4	.	.
O=C1NC(=S)S/C1=C\C=C\c1ccc([N+](=O)[O-])o1	.	/	31.3	.	20.4
O=C(NCCCN1CCC(Cc2ccccc2)CC1)C1CCN(S(=O)(=O)N2CCC3(CC2)OCCO3)CC1	.	.	.	.	/
COc1ccc(C(=O)/C=C/c2ccc(O)cc2)cc1	.	.	.	.	/
CCOc1ccc2nc3cc(N=Nc4ccc(N)nc4N)ccc3c(N)c2c1	.	/	25.0	.	40.6
O=C(CN1C(=O)S/C(=C\c2ccccn2)C1=O)Nc1ccccc1	.	/	.	.	/
SMILES	IDE cell activ	IDE inh	RTF Ca sens inh	cardiac RTF act	RTF inh confirm
CCc1ccc(OCC(=O)NNC(=O)c2nn(CC)c(=O)c3ccccc23)cc1	.	.	17.7	.	.
Oc1cc2c(cc1O)[C@H]1c3ccc(O)c(O)c3OC[C@@]1(O)C2	.	.	.	.	/
O=C(N/N=C\c1ccc[nH]1)c1cncc(Br)c1	.	.	.	.	/
O=C(NC(=S)Nn1cnnc1)c1cccc(Br)c1	.	.	19	.	.
CN(C)CC[C@@H](c1ccc(Cl)cc1)c1ccccn1	.	.	17.2	.	.
CC(C)(C)C1CCc2c(C(=O)NNC(=O)CCCC(=O)O)csc2C1 (configuration not stated)	.	.	17.2	.	.
CCCCn1c(SC(C)C(=O)NCC2CCCO2)nc2cc(C(=O)OC)ccc2c1=O (configuration not stated)	.	.	19	.	.
O=C(NCc1cccc(Br)c1)c1cc(-c2ccccc2)nn1CC1CC(c2cccc([N+](=O)[O-])c2)=NO1 (configuration not stated)	.	.	.	.	/
CCOc1ccc(CN(C)C(=O)c2cccnc2OCC)cc1OC	.	.	18	.	.
Cc1nn(-c2cccc(C(F)(F)F)c2)c(Cl)c1/C=N/Nc1cccc(C(=O)O)c1	.	.	21	.	.
O=C(O)C(Cc1ccccc1)N1C(=O)/C(=C/C=C/c2ccco2)SC1=S (configuration not stated)	.	/	63.7	.	27.1
Oc1ccc(-c2nc(-c3ccc(F)cc3)c(-c3ccncc3)[nH]2)cc1	.	.	20.4	.	.
COc1ccc(OC)c(S(=O)(=O)N(C(C)=O)c2ccc3oc(=O)sc3c2)c1	.	.	.	.	/
COc1ccccc1OCC(=O)Nc1ccc2c(c1)OCO2	.	.	.	.	/
O=c1cc2c(=O)oc3cc(O)c(O)oc3c2c(O)c1O	.	/	86.7	.	68.1
CC1(C)Cc2cccc(OCC(O)CN3CCN(c4ccccn4)CC3)c2O1 (configuration not stated)	.	/	.	.	/
CCCN1CCc2c(sc(NC(=O)c3ccc(S(=O)(=O)N(C)c4ccccc4)cc3)c2C(=O)NC)C1	.	.	.	.	/
COCCn1c(N)c(N(Cc2ccccc2)C(=O)COc2ccccc2F)c(=O)[nH]c1=O	.	.	19	.	.
COc1cccc(CN(C)C(=O)c2ccc(Cl)c(S(=O)(=O)N3CCCCCC3)c2)c1OC	.	/	.	.	/
CN(c1ccccc1)S(=O)(=O)c1ccccc1Br	.	.	17.2	.	.
O=C(NCc1cccnc1)c1cc(C(=O)C2CC2)c[nH]1	.	.	22	.	.
COC(=O)C1=CO[C@@H](C)[C@H]2CN3CCc4c([nH]c5ccccc45)[C@@H]3C[C@H]12	.	.	.	.	/
COc1ccccc1NC(=S)N(Cc1ccccn1)Cc1ccccc1Cl	.	.	17	.	.
COc1ccc(-c2cc(-c3ccco3)[nH]c(=O)c2C#N)cc1OC	.	.	.	.	/
Cc1ccc(NC(=O)CSc2nnc3n2CCCCC3)cc1	.	.	21.6	.	.
SMILES	IDE cell activ	IDE inh	RTF Ca sens inh	cardiac RTF act	RTF inh confirm
Cc1cccc(NC(=O)COc2coc(CN3CCN(c4ccccc4)CC3)cc2=O)c1C	.	.	.	.	/
COCCN(C(=O)COC(=O)c1cc2c(s1)CCC2)c1c(N)n(Cc2ccccc2)c(=O)[nH]c1=O	.	.	20	.	.
CN1C(=O)c2cccc3c(Br)ccc(c23)C1=O	/	.	/	/	/
COCCCn1c(=O)c2ccccc2n(CC(=O)N2CCCc3ccccc32)c1=O	.	.	.	.	/
Cc1ccccc1OCC(=O)OCC(=O)NCCNC(=O)COC(=O)COc1ccccc1C	.	.	17	.	.
CCc1oc2ccccc2c1C(=O)c1cc(Br)c(O)c(Br)c1	.	.	17.8	.	.
COc1ccc(Cl)cc1NC(=O)C(C)N(C)Cc1ccc(C(F)(F)F)cc1 (configuration not stated)	.	.	17.6	.	.

From PubChem
